The text below walks through data of the OligoGym collection.
Further: reference of the scale not given here.

One experiment has as its target EFCAB6. Nature of the experiment: pooled miR-30 sensor sort-seq; sequence = guide strand. Particulars: shRNA.
Sequence TTCACTTAACAGCTGATCCTTT displayed a sensor-assay potency score (higher = more potent) of 0.362.

TAAATGTTCACTTAACAGCTGA showed a sensor-assay potency score (higher = more potent) of -0.275. TATATCGAAATTCTTCTCTTGT yielded a sensor-assay potency score (higher = more potent) of 0.825. In the case of TTTCATAACAGTCTTAATGTTT, the sensor-assay potency score (higher = more potent) is -0.893. Still for that read-out and setting: for TTCTTAGACAAGTCTGACCATC the value was -0.457.

On to TAAGAGAACATCCACATTCTTC, for which the sensor-assay potency score (higher = more potent) is -0.398. For TTAGACAAGTCTGACCATCTGT, the sensor-assay potency score (higher = more potent) amounted to 0.537.

The next experiment concerns the target EFCAB7. The description is as above. As to conditions: shRNA.
In turn, TACAATAATATATCCATTCTTG returned a sensor-assay potency score (higher = more potent) of -0.277. On to TTCTCTATTTCGTAGTTCGGTA, for which the sensor-assay potency score (higher = more potent) is -1.01. Regarding TTGATCTTTAGAAATAATGTTT, the sensor-assay potency score (higher = more potent) is -0.858. Still for that read-out and setting: for TTGTTTTCAATAACTGACGTTA the value was -0.29. The sequence TTTACTGTCAACCTCTAGTTTT yielded a sensor-assay potency score (higher = more potent) of -1.12. TAATTTACAAAACTTGATGTAG had a sensor-assay potency score (higher = more potent) of -0.142.

Take TTCATCTCTATATACAAGTTGG: the sensor-assay potency score (higher = more potent) was -0.725. With TTCTCGATCATTAGCTTCCATT, the sensor-assay potency score (higher = more potent) is -1.27. Same read-out and setting: for TTCGGTAAAACACACAAGCTGT the value was -0.242.

With TTTGTATCAAAATTCTCTCTGC, the sensor-assay potency score (higher = more potent) was 0.129. Sequence TAGTCTTGAGACATTGCTCGTT yielded a sensor-assay potency score (higher = more potent) of 0.405. TATATTTTCATAGCCATCCATT: the sensor-assay potency score (higher = more potent) is -0.796.
